From PubChem BioAssay (NCATS) come the findings set out here.

The target in experiment [1] is Cytochrome P450 3A4 (Homo sapiens) (UniProt P08684). The experiment is described as follows: qHTS Assay for Inhibitors and Substrates of Cytochrome P450 3A4 (AID 884). Note: % is set by controls: 0 for no effect and ±100 for the full control effect; nearly all actives have a fitted effect of over 50% in size. Put shortly:
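20 nM human CYP3A4 with 25 uM Luciferin-PPXE (at KM) in 200 mM KPO4, preincubated 10 min with compound; NADPH regeneration started a 60 min RT reaction. Luciferin detected by luminescence, normalized to 57 uM ketoconazole as full inhibition.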
(In general: qHTS replaces the single test concentration by a dilution series.)

Experiment [2] concerns Zika virus NS2B-NS3 protease. Description: Primary screen GU AMC qHTS for Zika virus inhibitors (AID 1347154).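 For activity change, negative = inhibition: 0% = no-inhibitor control and -100% = no-enzyme control.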 Note: nearly all actives have a fitted effect of over 70% in size. Note: potency is the fitted concentration of half-maximal effect. Summed up: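 Unlinked Zika NS2B hydrophilic domain/NS3 protease domain noncovalent complex (25 nM final) in 10 mM Tris-HCl pH 8.0, 0.01% Tween 20, with AMC peptide substrate. Fluorescence (ex 340, em 450 nm) change over 15 min, room temperature; percent inhibition fitted to 4-parameter Hill equation.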

The nature of experiment [3]: AP1 Signaling Pathway (AID 357; active = well fitted curve in either direction with a large enough effect, not every such curve was filed as active;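 note: ME-180 reporter cells stimulated with EGF at its EC50 level; % is set by controls: 0 for no effect and ±100 for the full control effect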). To be noted: ME-180 AP-1-bla reporter, EGF-induced, beta-lactamase ratio, 5 h. Summed up: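 A ratiometric CCF4 readout (405 nm excitation; 460 and 530 nm emission) quantified AP-1-driven beta-lactamase in ME-180 cells after 5 h with compound and EC50 EGF; AC50 values were derived for activators and inhibitors.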
Experiment [4] has as its target Cytochrome P450 1A2 (Homo sapiens) (UniProt P05177). Description: p450-cyp1a2 (AID 410; calls by dose curve; note: potency is the fitted concentration of half-maximal effect;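 for activity change, negative = inhibition: -100% = full effect of reference inhibitor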). Summed up:
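Luminescent readout of luciferin formed from Luciferin-ME by human CYP1A2; data normalized against complete inhibition by 57 uM furafylline. Enzyme 20nM, substrate 100uM at Km, 100mM KPO4 buffer, 60 min reaction at room temperature.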

A short description of experiment [5]: NFAT Signaling Pathway (AID 444; active = well fitted curve in either direction with a large enough effect, not every such curve was filed as active;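 note: carbachol stimulus at about its EC50 of 1 µM final; % is set by controls: 0 for no effect and ±100 for the full control effect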). Conditions: Jurkat NFAT-bla M1, carbachol, beta-lactamase ratio, 5 h. Summed up:
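Jurkat cells carrying an NFAT-driven β-lactamase reporter and co-transfected muscarinic M1 receptor were treated with compound plus carbachol (1 uM final, an EC50 level) for 5 h at 37 °C. CCF4 loading followed for 1 h at RT; 460/530 nm ratio gave %activity.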

Experiment [6] can be described thus: Stat Signaling Pathway (AID 446; active = well fitted curve in either direction with a large enough effect, not every such curve was filed as active;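 note: ME-180 cervical cancer cells given 40 pM IL-6 alongside compound; SIE-controlled beta-lactamase reporter measured as 460/530 nm FRET emission ratio; % is set by controls: 0 for no effect and ±100 for the full control effect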). Conditions: ME-180 (cervical carcinoma) SIE beta-lactamase reporter, IL-6 stimulated, 5 h. Summed up:
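ME-180 SIE-bla cells; overnight plating; cpd + IL-6 40 pM, 5 h, 37 C; LiveBLAzer 2.5 h RT; 460/530 nm emission ratio. Normalized to 300 pM IL-6 and 125 nM JAK inhibitor controls.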

Experiment [7] has as its target Mitogen-activated protein kinase 10 (Mus musculus) (UniProt Q61831). The experiment is described as follows: JNK3 AlphaScreen Assay (AID 530; active = well fitted curve in either direction with a large enough effect, not every such curve was filed as active;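 note: kinase came from lysate of stimulated human HepG2 cells; signal reports phosphorylation of biotinylated GST-cJun 1-79 at Ser73 with 10 µM ATP; % is set by controls: 0 for no effect and ±100 for the full control effect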). Summed up: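 Inhibitors reduce antibody binding to phosphorylated biotin-cJun, lowering AlphaScreen luminescence. Lysates from HepG2 cells pre-activated by IL-1beta plus TNF-alpha supplied JNK3; compounds were titrated.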
On the technique in general: Bead proximity is the source of the signal in Alpha formats.

Experiment [8] concerns the target 3',5'-cyclic-AMP phosphodiesterase 4B (Homo sapiens) (UniProt Q07343). Description: qHTS Assay for Inhibitors of PDE-IV (AID 607; active = well fitted activation curve with a large enough effect in the main read-out, with a control signal flat, not every such curve was filed as active; note: % of control where 0% means no effect). Summed up:
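ACTOne HEK293 cells carry a modified cAMP-gated CNG channel and express endogenous PDE4; plated 1000 cells/well, compounds up to 22.9 uM final. Membrane-potential dye fluorescence (ex 535/em 590) was read; parental cells received 10 uM forskolin + 100 uM RO 20-1724.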

Experiment [9] concerns the target Guanine nucleotide-binding protein G(i) subunit alpha-1 (Homo sapiens) (UniProt P63096). The experiment is described as follows: qHTS Assay for Inhibitors of RGS12 GoLoco Motif Activity (Green Fluorophore) (AID 879).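 Note: 0% = labeled peptide with Gαi1 and full inhibition = labeled peptide alone without protein; negative values mean loss of peptide binding seen as reduced polarization.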 Put shortly:
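Fluorescence polarization assay: 50 nM Gαi1 with 10 nM FITC-labeled RGS12 GoLoco peptide in 10 mM Tris pH 7.5, 150 mM NaCl, 0.1 mM GDP, 0.05% NP40, 10 min at room temperature with compound.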

For experiment [10], the target named is Cytochrome P450 2C9 (Homo sapiens) (UniProt P11712). Description: qHTS Assay for Inhibitors and Substrates of Cytochrome P450 2C9 (AID 883). Note: nearly all actives have a fitted effect of over 60% in size. Note: potency is the fitted concentration of half-maximal effect. Put shortly: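 A luminogenic readout tracked human CYP2C9 (10nM) converting deoxyluciferin (100uM, at KM) in 25mM KPO4 during 60 min at 37C with regenerated NADPH. Values normalized to 57uM sulphaphenazole as complete inhibition.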
Chain of Cytochrome P450 2C9 (Homo sapiens) (P11712 whole entry, looked up): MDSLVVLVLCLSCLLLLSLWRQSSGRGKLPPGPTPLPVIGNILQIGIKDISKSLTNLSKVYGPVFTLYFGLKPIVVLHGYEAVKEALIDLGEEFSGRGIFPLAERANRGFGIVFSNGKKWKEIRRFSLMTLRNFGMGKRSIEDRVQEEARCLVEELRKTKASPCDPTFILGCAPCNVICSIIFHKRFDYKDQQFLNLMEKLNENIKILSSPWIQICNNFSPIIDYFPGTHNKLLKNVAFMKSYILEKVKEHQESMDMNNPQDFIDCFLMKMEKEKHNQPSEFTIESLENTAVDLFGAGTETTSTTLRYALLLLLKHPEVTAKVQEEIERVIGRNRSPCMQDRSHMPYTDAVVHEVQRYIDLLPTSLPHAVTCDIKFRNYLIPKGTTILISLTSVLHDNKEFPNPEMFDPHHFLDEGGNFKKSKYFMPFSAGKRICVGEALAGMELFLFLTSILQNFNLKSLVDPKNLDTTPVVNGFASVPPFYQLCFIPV

Experiment [11] has as its target Cytochrome P450 2D6 (Homo sapiens) (UniProt P10635). Description: qHTS Assay for Inhibitors and Substrates of Cytochrome P450 2D6 (AID 891). Note: nearly all actives have a fitted effect of over 60% in size. Note: potency is the fitted concentration of half-maximal effect. Summed up: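 Human CYP2D6 (5 nM) with 30 uM Luciferin-ME EGE (at Km) in 100 mM KPO4, compound preincubated 10 min, then NADPH regeneration system for 60 min at room temperature. Luciferin read by luminescence; normalized to 1.43 uM quinidine.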

The target in experiment [12] is Cytochrome P450 2C19 (Homo sapiens) (UniProt P33261). The experiment is described as follows: qHTS Assay for Inhibitors and Substrates of Cytochrome P450 2C19 (AID 899). Note: nearly all actives have a fitted effect of over 60% in size. Note: potency is the fitted concentration of half-maximal effect. Put shortly: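 NADPH-dependent conversion of Luciferin-H EGE (10uM, at KM) by 5nM enzyme in 50mM KPO4, 60 min at 37C following 10 min compound preincubation. Stopped with luciferin detection buffer; luminescence read after 20 min.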
Chain of Cytochrome P450 2C19 (Homo sapiens) (P33261 whole entry, looked up): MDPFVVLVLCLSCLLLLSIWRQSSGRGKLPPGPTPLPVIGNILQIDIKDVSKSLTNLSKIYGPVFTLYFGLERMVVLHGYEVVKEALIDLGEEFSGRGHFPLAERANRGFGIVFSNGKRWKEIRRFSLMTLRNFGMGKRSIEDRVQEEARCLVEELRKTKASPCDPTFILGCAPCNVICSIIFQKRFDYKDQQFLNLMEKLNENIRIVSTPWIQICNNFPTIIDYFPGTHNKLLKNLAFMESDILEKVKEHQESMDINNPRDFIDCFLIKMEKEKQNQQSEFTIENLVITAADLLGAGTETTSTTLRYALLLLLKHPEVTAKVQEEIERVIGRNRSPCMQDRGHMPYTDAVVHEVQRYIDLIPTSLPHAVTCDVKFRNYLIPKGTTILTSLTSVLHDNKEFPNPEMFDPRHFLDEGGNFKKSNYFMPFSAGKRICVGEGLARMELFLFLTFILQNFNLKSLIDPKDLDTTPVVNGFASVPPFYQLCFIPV

For experiment [13], the target named is Pyruvate kinase (Leishmania mexicana) (UniProt Q27686). Description: qHTS Validation Assay for Inhibitors of Leishmania Mexicana Pyruvate Kinase (AID 945).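 Note: 0% = DMSO only neutral control wells.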 Put shortly: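 LmPYK E451W 0.2 nM; 0.5 mM PEP, 0.1 mM ADP, 7 mM MgCl2, 50 mM KCl, imidazole pH 7.2, 0.01% Tween 20, 0.05% BSA; 1 h RT; PKLight luminescence; DMSO-normalized.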
Experiment [14] addresses DNA dC->dU-editing enzyme APOBEC-3G (Homo sapiens) (UniProt Q9HC16). Description: qHTS for inhibitors of Vif-A3G interactions: Validation (AID 588379). Note: 0% is about no effect. Summed up:
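HeLa cells stably expressing Vif and A3G-eYFP, 700 cells/well, incubated overnight at 37 deg C, then exposed to compound overnight at 37 deg C. Inhibition of Vif-mediated degradation read as increased yellow fluorescence (Ex 488/Em 500-530) by laser-scanning cytometry.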

The target of experiment [15] is Glucocorticoid receptor (Homo sapiens) (UniProt P04150). Description: GR-GFP Redistribution (AID 450;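 active = compounds whose dose series gives a full or clear partial fitted curve of increased nuclear translocation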; note: potency is the fitted concentration of half-maximal effect). Conditions: U2OS GR-GFP nuclear translocation, laser cytometry, 2 h.
Chain of Glucocorticoid receptor (Homo sapiens) (P04150 whole entry, looked up): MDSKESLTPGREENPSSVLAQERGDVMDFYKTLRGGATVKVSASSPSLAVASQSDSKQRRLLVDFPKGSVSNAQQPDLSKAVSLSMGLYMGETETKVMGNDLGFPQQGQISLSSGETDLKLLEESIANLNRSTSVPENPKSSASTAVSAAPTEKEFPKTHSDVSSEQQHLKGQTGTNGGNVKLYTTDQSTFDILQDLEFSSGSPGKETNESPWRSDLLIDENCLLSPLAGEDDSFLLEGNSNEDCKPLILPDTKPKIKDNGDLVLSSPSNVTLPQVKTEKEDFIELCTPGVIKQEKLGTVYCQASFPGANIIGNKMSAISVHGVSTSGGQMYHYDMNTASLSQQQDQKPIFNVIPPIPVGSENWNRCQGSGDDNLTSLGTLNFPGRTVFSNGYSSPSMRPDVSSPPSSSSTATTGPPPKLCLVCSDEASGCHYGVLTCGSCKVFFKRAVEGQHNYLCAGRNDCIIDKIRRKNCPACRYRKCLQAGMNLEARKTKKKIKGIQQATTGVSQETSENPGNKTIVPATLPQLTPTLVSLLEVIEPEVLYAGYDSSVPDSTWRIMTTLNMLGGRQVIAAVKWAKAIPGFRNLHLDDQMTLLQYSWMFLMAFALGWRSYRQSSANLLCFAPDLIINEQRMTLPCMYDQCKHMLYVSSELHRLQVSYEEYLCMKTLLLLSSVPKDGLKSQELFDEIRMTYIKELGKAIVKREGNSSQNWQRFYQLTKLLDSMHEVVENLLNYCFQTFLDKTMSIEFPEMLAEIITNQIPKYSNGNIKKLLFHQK
The target is the same in experiment [16]. Description: GR-EFC Redistribution (AID 451; calls by dose curve; note: potency is the fitted concentration of half-maximal effect). To be noted: CHO-K1 GR-EFC translocation, beta-gal luminescence, 2 h. Summed up:
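CHO-K1 cells stably expressing nuclear-localized β-gal enzyme acceptor and GR fused C-terminally to the enzyme donor fragment; ligand-driven nuclear translocation restores β-gal by complementation. Compounds titrated up to 46 uM final, 2 h at 37 °C; luminescence read.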

Experiment [17] deals with Ubiquitin carboxyl-terminal hydrolase 1 (Homo sapiens) (UniProt O94782). Description: Inhibitors of USP1/UAF1: Pilot qHTS (AID 504865).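 Note: rhodamine fluorescence freed from ubiquitin-rhodamine substrate followed over time; top concentration of the series differs between compounds; % is set by controls: 0 for no effect and ±100 for the full control effect; nearly all actives have a fitted effect of over 35% in size.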 Put shortly:
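Deubiquitinase activity followed as kinetic rhodamine fluorescence release from 150 nM Ub-Rho. 1 nM USP1/UAF1 with compound, after 15 min room-temperature preincubation, in HEPES pH 7.8 buffer containing TCEP, EDTA, BSA and Tween-20.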

Experiment [18] concerns the target Cytochrome P450 3A4 (Homo sapiens) (UniProt P08684). The experiment is described as follows: qHTS Assay for Activators of Cytochrome P450 3A4 (AID 885). Note: nearly all actives have a fitted effect of over 65% in size. Summed up: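 20nM CYP3A4 + 25uM Luciferin-PPXE (=KM), 200mM KPO4; cpd 10 min RT; NADPH regen, 60 min RT; stop w/ detection buffer, 20 min; luminescence. Normalized to 57 uM ketoconazole.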

Molecules are shown by their SMILES. Where “and” joins values, the source holds several entries; their conditions need not be identical. Equal entries are not always repeated. Unmarked numbers belong to inactive results. Records with an inconclusive call do not appear. Calls of active or inactive are those of the source. Unless noted, calls come from the whole dose curve; as a rule, active = well fitted curve in the direction sought with a large enough effect; inconclusive = small, poorly fitted or top-dose-only effect, or another doubt; inactive = no such curve, though single readings can be large; an effect the other way counts as inactive or inconclusive.

Chain of Cytochrome P450 2D6 (Homo sapiens) (P10635 whole entry, looked up): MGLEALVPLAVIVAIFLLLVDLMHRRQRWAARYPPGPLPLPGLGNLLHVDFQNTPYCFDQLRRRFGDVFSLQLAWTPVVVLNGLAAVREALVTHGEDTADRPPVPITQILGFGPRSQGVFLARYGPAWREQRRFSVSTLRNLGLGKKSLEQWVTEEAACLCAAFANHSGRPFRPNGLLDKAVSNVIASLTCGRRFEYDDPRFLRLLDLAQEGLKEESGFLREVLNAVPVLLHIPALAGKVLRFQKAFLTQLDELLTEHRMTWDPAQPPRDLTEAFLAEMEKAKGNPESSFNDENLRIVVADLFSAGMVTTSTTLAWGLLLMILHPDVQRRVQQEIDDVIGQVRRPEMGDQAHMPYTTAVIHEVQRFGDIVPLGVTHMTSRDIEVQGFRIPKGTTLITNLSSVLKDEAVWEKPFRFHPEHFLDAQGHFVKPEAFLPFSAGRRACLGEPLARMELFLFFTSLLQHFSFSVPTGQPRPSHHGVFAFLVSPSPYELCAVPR
Chain of Cytochrome P450 3A4 (Homo sapiens) (P08684 whole entry, looked up): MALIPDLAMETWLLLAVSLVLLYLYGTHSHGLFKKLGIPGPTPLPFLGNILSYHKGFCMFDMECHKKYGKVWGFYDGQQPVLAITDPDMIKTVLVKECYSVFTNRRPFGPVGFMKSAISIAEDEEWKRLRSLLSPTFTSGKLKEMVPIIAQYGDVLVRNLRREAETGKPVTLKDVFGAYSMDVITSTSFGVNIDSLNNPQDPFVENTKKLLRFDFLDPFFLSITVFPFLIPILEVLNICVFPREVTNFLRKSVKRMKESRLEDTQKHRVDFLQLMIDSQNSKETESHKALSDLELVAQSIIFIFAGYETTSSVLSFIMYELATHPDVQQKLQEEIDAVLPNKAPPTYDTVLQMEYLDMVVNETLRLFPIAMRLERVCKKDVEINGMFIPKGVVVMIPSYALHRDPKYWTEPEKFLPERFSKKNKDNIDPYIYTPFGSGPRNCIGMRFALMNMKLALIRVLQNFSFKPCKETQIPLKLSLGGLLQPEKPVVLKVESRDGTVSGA
Chain of 3',5'-cyclic-AMP phosphodiesterase 4B (Homo sapiens) (Q07343 whole entry, looked up): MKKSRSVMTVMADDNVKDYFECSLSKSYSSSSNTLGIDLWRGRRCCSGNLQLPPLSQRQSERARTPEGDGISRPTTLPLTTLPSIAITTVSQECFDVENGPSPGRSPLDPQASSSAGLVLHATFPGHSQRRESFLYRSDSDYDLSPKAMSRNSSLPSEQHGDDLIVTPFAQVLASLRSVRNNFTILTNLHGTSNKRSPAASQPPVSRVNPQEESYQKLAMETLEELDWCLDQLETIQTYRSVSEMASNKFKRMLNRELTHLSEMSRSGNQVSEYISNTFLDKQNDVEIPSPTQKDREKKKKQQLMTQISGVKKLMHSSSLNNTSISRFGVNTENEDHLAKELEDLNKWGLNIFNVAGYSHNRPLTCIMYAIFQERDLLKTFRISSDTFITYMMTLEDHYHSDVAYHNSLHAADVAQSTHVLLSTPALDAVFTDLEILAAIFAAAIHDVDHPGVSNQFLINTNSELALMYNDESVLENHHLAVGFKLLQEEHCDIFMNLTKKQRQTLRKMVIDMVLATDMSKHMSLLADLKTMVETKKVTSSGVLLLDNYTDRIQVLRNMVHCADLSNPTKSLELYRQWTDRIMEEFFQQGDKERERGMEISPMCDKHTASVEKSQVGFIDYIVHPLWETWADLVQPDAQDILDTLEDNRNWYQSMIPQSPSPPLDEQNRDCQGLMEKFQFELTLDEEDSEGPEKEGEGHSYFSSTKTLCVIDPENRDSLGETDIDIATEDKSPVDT
Chain of Ubiquitin carboxyl-terminal hydrolase 1 (Homo sapiens) (O94782 whole entry, looked up): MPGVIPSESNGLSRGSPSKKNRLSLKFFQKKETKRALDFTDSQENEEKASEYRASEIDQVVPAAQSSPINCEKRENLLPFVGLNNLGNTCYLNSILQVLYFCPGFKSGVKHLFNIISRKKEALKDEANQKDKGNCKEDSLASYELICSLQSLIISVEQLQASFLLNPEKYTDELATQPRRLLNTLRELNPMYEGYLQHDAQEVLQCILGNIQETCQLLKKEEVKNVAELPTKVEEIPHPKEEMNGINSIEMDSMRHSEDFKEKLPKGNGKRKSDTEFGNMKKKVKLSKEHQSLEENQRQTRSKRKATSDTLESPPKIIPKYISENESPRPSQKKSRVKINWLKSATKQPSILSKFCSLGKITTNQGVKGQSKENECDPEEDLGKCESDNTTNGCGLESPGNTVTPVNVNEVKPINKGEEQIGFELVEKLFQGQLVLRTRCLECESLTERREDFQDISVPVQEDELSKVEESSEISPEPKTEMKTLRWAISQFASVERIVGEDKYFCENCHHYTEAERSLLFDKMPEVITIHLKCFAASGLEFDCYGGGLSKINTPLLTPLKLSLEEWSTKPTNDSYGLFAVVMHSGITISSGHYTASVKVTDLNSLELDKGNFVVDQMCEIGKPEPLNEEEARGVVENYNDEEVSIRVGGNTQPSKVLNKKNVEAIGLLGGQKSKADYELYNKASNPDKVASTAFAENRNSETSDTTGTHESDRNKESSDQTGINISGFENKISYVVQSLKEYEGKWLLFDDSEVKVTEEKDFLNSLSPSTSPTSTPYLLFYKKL
Chain of Cytochrome P450 1A2 (Homo sapiens) (P05177 whole entry, looked up): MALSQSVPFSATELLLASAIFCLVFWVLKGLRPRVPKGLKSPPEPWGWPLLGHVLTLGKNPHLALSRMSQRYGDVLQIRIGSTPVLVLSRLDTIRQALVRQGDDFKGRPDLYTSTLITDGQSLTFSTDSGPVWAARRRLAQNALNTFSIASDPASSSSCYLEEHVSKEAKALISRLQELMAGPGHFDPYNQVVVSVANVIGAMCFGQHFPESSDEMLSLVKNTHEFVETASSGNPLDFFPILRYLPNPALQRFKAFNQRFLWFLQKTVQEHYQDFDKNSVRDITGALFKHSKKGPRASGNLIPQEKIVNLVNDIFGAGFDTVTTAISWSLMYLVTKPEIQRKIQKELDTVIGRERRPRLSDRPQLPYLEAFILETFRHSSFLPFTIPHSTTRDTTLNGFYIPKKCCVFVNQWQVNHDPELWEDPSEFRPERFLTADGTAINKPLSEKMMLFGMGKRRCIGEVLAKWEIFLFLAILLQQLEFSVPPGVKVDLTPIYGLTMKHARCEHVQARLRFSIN

On to `O=c1[nH]cnc2ccccc12`, for which the Potency result in [1] and in experiment [2] was “inactive” each time.
Turning to `CNC(=O)Oc1ccc2c(c1)[C@@]1(C)CCN(C)[C@@H]1N2C`, the activity change, negative = inhibition in experiment [3] (at 17.2 µM (top of the series)) is -5.3%; in experiment [3] (at 38 µM (top of the series)) it was 6.53%; in experiment [5] (at 17.2 µM (top of the series)), -2.84%; in experiment [5] (at 38 µM (top of the series)) it was -3.73%. Further, the Potency result in [4], in [7], in experiment [8], in experiment [10], in experiment [12] and in experiment [13] was “inactive” each time. Further, the Potency entry in [14] and in [2] was “inactive” throughout. Besides, the activity, negative = inhibition was 5.27% in experiment [6] (at 17.2 µM (top of the series)) and -23.2% in experiment [6] (at 38 µM (top of the series)). Besides, in experiment [9], the molecule was called inactive. For the same molecule, the Potency in [11] is 1.26 µM (active) and 79.4 nM (active) and 251 nM (active).
For the molecule `COc1cc2nc(N3CCN(C(=O)[C@H]4CCCO4)CC3)nc(N)c2cc1OC`, the activity change, negative = inhibition is 14.3% in experiment [3] (at 38 µM (top of the series)) and -4.26% in [5] (at 38 µM (top of the series)). Besides, the Potency result in experiment [4], in [7], in [8], in experiment [10], in experiment [11] and in experiment [12] was “inactive” throughout. The Potency entry in experiment [13] and in experiment [14] was “inactive” throughout. In experiment [6] (at 38 µM (top of the series)), the activity, negative = inhibition was 7.77%. Moreover, the figures for the Potency in [15], in experiment [16] and in experiment [2] were above 46 µM, above 46 µM and 26.7 µM (active), respectively. In experiment [9], the molecule was classed as inactive.
Turning to `COc1ccc(CCCO[C@@H](Cn2ccnc2)c2ccc(OC)cc2)cc1`, the Potency in experiment [4] is 0.0158 µM (active); in experiment [15], above 46 µM; in experiment [16] it was above 46 µM. Moreover, the Potency entry in experiment [7] and in experiment [2] was “inactive” in each case.
`c1ccc2nc(C3=NCCN3)cnc2c1`: the Potency was 0.398 µM (active) in experiment [4], above 46 µM in experiment [15] and above 46 µM in experiment [16]. In addition, the Potency entry in experiment [7], in experiment [17], in experiment [14] and in experiment [2] was “inactive” throughout.
For `CN1[C@@H]2CC(OC(=O)[C@H](CO)c3ccccc3)C[C@@H]1[C@H]1O[C@H]12` (some centres undefined), the Potency result in [14] and in experiment [2] was “inactive” each time.
`O=C(/C=C/c1ccccc1)NC(NC(=S)Nc1cccc2cccnc12)C(Cl)(Cl)Cl` (centres undefined): in [2], the Potency result is “inactive”.
Regarding `CN(CCc1ccc(Cl)c(Cl)c1)C[C@@H](O)COc1ccc(NS(C)(=O)=O)cc1`, the Potency is 15.8 µM (active) in experiment [4]; above 46 µM in experiment [15]; above 46 µM in experiment [16]; 2.51 µM (active) in experiment [10]; 2 µM (active) in [12]. Moreover, the Potency result in [7], in [8], in experiment [18], in experiment [14] and in experiment [2] was “inactive” in each case.
Regarding `CN(CC[C@@H](Oc1ccc(-c2ccccc2)cc1)c1ccc(F)cc1)CC(=O)O`, the Potency entry in experiment [4], in [14] and in experiment [2] was “inactive” each time. Besides, the Potency in [15] is above 46 µM; in experiment [16], above 46 µM; in [10] it was 2.51 µM (active); in [12] it was 6.31 µM (active).
For the molecule `CC(=O)Nc1ccc(OC[C@@H](O)CNC(C)C)cc1`, the activity change, negative = inhibition in [3] (at 17.2 µM (top of the series)) was 5.39%; in experiment [5] (at 17.2 µM (top of the series)) it was -18.7%. Besides, the Potency entry in experiment [4], in experiment [7], in experiment [8], in experiment [17], in experiment [14] and in [2] was “inactive” in each case. Also, the activity, negative = inhibition in experiment [6] (at 17.2 µM (top of the series)) is 9.62%. In addition, the Potency in experiment [15] was > 20.6 µM and > 46 µM; in experiment [16] it was > 20.6 µM and > 46 µM; in [11], 3.16 µM (active).
`Fc1ccc([C@H]2CCNC[C@H]2COc2ccc3c(c2)OCO3)cc1`: the Potency is 3.16 µM (active) in experiment [4], above 46 µM in experiment [15] and above 46 µM in experiment [16]. The Potency result in [7], in experiment [18], in experiment [17], in experiment [14] and in experiment [2] was “inactive” each time.
On to `CC(=O)C1CCC2C3CCC4=CC(=O)CCC4(C)C3CCC12C` (centres undefined), for which the Potency entry in [2] was “inactive”.
As to `Clc1cccc(C=NC=Nc2cccc(Cl)c2)c1`, the Potency in experiment [4] is 0.631 µM (active); in experiment [15] it was above 46 µM; in experiment [16] it was above 46 µM. Moreover, the Potency entry in [17], in [14] and in experiment [2] was “inactive” each time.
With `CC(C)c1cccc(O)c(=O)c1`, the Potency result in experiment [17] and in [2] was “inactive” throughout.
